PAX8 reporter: inhibitors of PAX8-driven TPO luciferase reporter, primary screen, RMG-I cells, single concentration | SteadyGlo, 24 h | inhibition, % at 12.6 µM | AID 652154, 2013 | 1.2% of 360,000 active;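 active = mean replicate inhibition at least 60% with every replicate also reaching 60%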;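 note: luciferase light reporting Pax8 driven TPO promoter activity; plate controls were median of neutral control wells for no effect and mitoxantrone controls for full effect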
TRPM1 prom inh: inhibitors of MITF-dependent TRPM1 promoter reporter, primary screen, cell-based, SK-MEL-5, single point, luciferase; SK-MEL-5 TRPM1 promoter luciferase, 24 h; inhibition, % at 12.5 µM; 0.83% of 330,000 active;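 active = mean inhibition across replicates of 60% or more, whatever share of single replicates reaches that level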
MITF act: activators of MITF-driven TRPM1 promoter reporter, primary screen, cell-based, SK-MEL-5, luciferase, single point; 0.75% of 300,000 active; AID 588334, 2011; activation, % at 12.5 µM; SK-MEL-5 TRPM1-promoter luciferase, 24 h; % of positive control, neutral wells = 0;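 active = mean activation of at least 80% with every replicate also reaching 80%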;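 note: 0% = neutral control wells and 100% = parthenolide positive control wells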
Wnt act: Wnt/beta-catenin pathway activators, primary screen, cell-based, plate reader, single point; activation, % at 9.35 µM; AID 743398, 2014; 1.2% of 300,000 active; Wnt/beta-catenin reporter cell assay, activator; in the data active = activation above about 30%, passing the limit was not always enough;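 note: 0% = neutral control wells and 100% = positive control wells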
esBAF inh: Bmi1 luciferase reporter increase in mESCs, primary screen, esBAF inhibitor project, mouse ES cells, Bmi1 luciferase knock-in, single point; 24 h; 100% = twice the neutral-well signal; reporter increase, % at 12.5 µM; 2% of 350,000 active; AID 602393, 2012; in the data active = activation above about 40%;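 note: 0% = median of the plate's neutral control wells and 100% = double that signal; a rise in the Bmi1 reporter signal indicates esBAF inhibition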
EWS-Fli block: EWS/Fli-driven NR0B1 reporter inhibitors, primary screen, A673 cells, NR0B1 luciferase, luminescence, MLPCN library; viability-normalised; inhibition, % at 12.6 µM; 0.67% of 350,000 active; AID 651661, 2012;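 active = mean inhibition of at least 50% after viability correction, with every replicate also passing that limit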;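 note: firefly luciferase signal divided by Alamar Blue viability fluorescence both relative to DMSO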
The depositor's hits bear a star; u = inconclusive; x = no result shown. Only some compounds are listed: those with a hit (about 4% of all), similar ones and a draw of the others.

SMILES	PAX8 reporter	TRPM1 prom inh	MITF act	Wnt act	esBAF inh	EWS-Fli block
Cc1ccc(Nc2nnc(SCC(=O)NCC3CCCO3)s2)cc1 (stereo not drawn)	-13.1	-3.0	4.0	4.1	-3.3	-18.1
Nc1ccc2ccc(NS(=O)(=O)N3CCCCC3)cc2c1	3.3	x	x	-13.9	x	55.9*
C[C@H](CO)N1C[C@H](C)[C@H](CN(C)Cc2ccc(C(F)(F)F)cc2)Oc2ccc(NS(=O)(=O)c3ccc(Cl)cc3)cc2CC1=O	4.3	x	x	x	0.4	59.2*
CCOc1ccc(N/C=C/C(=O)c2ccc(C)cc2)c([N+](=O)[O-])c1	x	-81.1	88.3*	x	x	x
O=C(O)c1ccccc1-c1ccccc1C(=O)Nc1ccc2c(c1)CCC2	2.6	5.1	-4.4	0.7	-1.2	7.4
CCCCC(=NCCc1c(C)[nH]c2ccc(OC)cc12)C1=C(O)CC(c2ccccc2)CC1=O (stereo not drawn)	54.4	25.5	-26.7	-7.1	x	55.1*
Cc1ccc(S(=O)(=O)Nc2ccc3c(c2)CC(=O)N([C@H](C)CO)C[C@H](C)[C@@H](CN(C)Cc2ccc(C(F)(F)F)cc2)O3)cc1	42.5	x	x	x	8.6	13.7
O=C1c2ccncc2C(=O)N1CNc1ccc(Cl)cc1	4.7	1.2	0.4	59.9*	x	11.9
c1ccc(-c2nc3ccccc3[nH]2)cc1	-201.2	-84.5	86.1*	61.3*	71.7*	-91.8
CN(CC(=O)Nc1c(Cl)cccc1Cl)C(=O)CNC(=O)c1sc2ccccc2c1Cl	-1.6	x	x	1.8	35.0	-14.9
COC(=O)[C@H]1[C@H](CO)[C@H]2Cn3c(ccc(C4=CCCCC4)c3=O)[C@H]2N1Cc1cccnc1	-13.1	x	x	x	x	4.1
Cc1c(C(=O)N(CCO)Cc2ccccc2)oc2c(F)cccc12	-116.1	-80.1	x	4.5	59.0*	-123.2
COc1ccc(/C(N)=N/OC(=O)CC2CCCCC2)cc1OC	-89.9	-13.6	15.9	1.7	12.6	-32.6
C(/C=C/c1ccccc1)=N/N1CCN(c2ccccc2)CC1	x	-92.1	94.1*	-1.0	u	x
O=C(Cc1ccccn1)NCC[C@H]1CC[C@H](NC(=O)Nc2ccccc2)[C@H](CO)O1	0.2	x	x	x	-3.0	-5.7
Cc1noc(C)c1NC(=O)N(C)C[C@H]1Oc2ccc(NC(=O)CCCCCC(=O)Nc3ccccc3N)cc2CC(=O)N([C@@H](C)CO)C[C@@H]1C	10.2	x	x	x	4.1	-9.8
CC(=O)Oc1ccc2occ(C(=O)c3cccs3)c2c1	-195.0	-49.6	56.4	80.2*	60.2*	x
COc1ccc(NC(=O)N(C)C[C@H]2OCCCC[C@@H](C)Oc3ccc(NC(=O)Nc4ccc5c(c4)OCO5)cc3C(=O)N([C@@H](C)CO)C[C@H]2C)cc1	4.6	x	x	x	-1.0	-2.8
Oc1ccc2ccccc2c1CN1CC2CCC(CC2)C1	83.8*	-1.1	2.5	-2.3	-3.6	11.6
O=C(c1ccc2c(c1)OCO2)N1CCN(c2ccc(C(F)(F)F)cn2)CC1	131.9*	4.2	0.8	-2.8	x	-5.9
Cc1cccc2c3nc4ccccc4nc3n(C)c12	-22.7	-69.2	25.3	9.2	41.4*	-77.4
Cc1ccccc1NS(=O)(=O)c1cccc(-c2nnc(-c3ccccc3)o2)c1	x	5.3	x	x	-0.2	x
Oc1c(C(Nc2nccs2)c2ccc(C(F)(F)F)cc2)ccc2cccnc12 (stereo not drawn)	85.0*	79.9*	-78.3	-3.4	x	u
COc1ccc(C2Nc3ccccc3C(=O)N2c2ccc(C)cc2)cc1Cn1nnc2ccccc21 (stereo not drawn)	x	-87.9	98.0*	13.9	12.7	-32.2
O=C(O)c1cccc(-c2csc(C(O)c3cccc(Cl)c3)n2)c1 (stereo not drawn)	-43.2	x	x	-1.3	47.8*	-14.0
N#CCCN1CCN(C(=S)c2ccc(-c3cccc(Cl)c3)o2)CC1	x	-64.6	58.8	x	78.4*	x
CNC(=O)C[C@H]1CC[C@@H]2[C@H](COc3ccc(NC(=O)c4ccc(OC)cc4)cc3C(=O)N2C)O1	-14.8	x	x	x	0.4	-23.2
C[C@H]1CN([C@@H](C)CO)C(=O)Cc2cc(NC(=O)NC3CCCCC3)ccc2O[C@H]1CN(C)S(=O)(=O)c1ccc(Cl)cc1	78.7*	x	x	x	-6.8	-4.9
